PubChem BioAssay AID1508622 (National Center for Advancing Translational Sciences (NCATS), 2021)
Values without a mark were called inactive. Activity calls are given as the source filed them. The call rests on the fitted dose curve; in most records, active means well fitted activation curve with a large enough effect; inconclusive means small, poorly fitted or top-dose-only effect; inactive means no such curve, though single readings can be large or run the other way.

Test: Confirmatory qHTS for Identification of Small Molecule Activators of Huntingtin-Antisense Promoter Activity
Conditions: HEK293 HTT-AS promoter firefly luciferase reporter, 24 h; series mostly up to 57.5 µM; activity change, positive = activation: at the top concentration
How it was run: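 HEK293 luciferase reporter cells, 2,500/well, cultured 24 h, then exposed to compounds at up to 57.5 uM final for 24 h at 37C. Firefly luciferase luminescence read; normalized to vehicle (0%) and zero RLU (-100%).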
Potency means the concentration at half of the fitted maximal effect.

Compound	activity change, positive = activation [%]	Potency
CCCC(=O)c1ccc(OC(=O)c2c(-c3ccccc3Cl)noc2C)cc1	-25.5	–
Fc1ccc(-c2csc(=Nc3cccc(C(F)(F)F)c3)n2Cc2ccc3c(c2)OCO3)cc1	-30.8	–
COc1cccc(C(=O)Nc2nc(-c3nnn(-c4cccc(Cl)c4C)c3C)ns2)c1	-52.1	–
Clc1ccc(N2CCN(c3ncnc4c3nc3n4CCCC3)CC2)cc1	-85.8	–
Cc1cccc(OCC(=O)Nc2ccc3c(c2)N(C)C(=O)c2ccccc2S3)c1	-27.1	–
C#CCOc1ccc(-c2nnc(Nc3cccc(C)c3)c3ccccc23)cc1	-44.5	–
Cc1cccc(C(=O)Nc2nc(-c3nnn(-c4cc(F)ccc4F)c3C)ns2)c1	-38.5	–
CCOc1ccc(S(=O)(=O)NCCc2sc3nc(-c4ccc(C)cc4)nn3c2C)cc1	-92.1	–
CCOC(=O)c1cc2c(=O)n3ccccc3nc2n(CC2CCCO2)c1=NC(=O)c1cc(C)cc(C)c1 (configuration not stated)	-45.7	–
CCOc1ccc(-c2nc(CSCC(=O)NCCc3ccc(OCC)c(OCC)c3)c(C)o2)cc1	-49.7	–
Cc1ccc2c(c1)N(C(=O)c1ccc(F)cc1)C(C)(C)CC2(C)c1ccccc1 (configuration not stated)	-66.1	–
CCOc1ccc(CCNC(=O)c2sc3ncccc3c2-n2c(C)ccc2C)cc1	-65.6	–
CCOc1ccc(-c2nc(CSCC(=O)NCCc3ccccc3)c(C)o2)cc1	-47.2	–
COc1ccc(CCNc2ncnc3onc(C)c23)c(OC)c1	-71.8	–
CCOc1ccccc1C(=O)Nc1ccc(-n2nncc2-c2ccccc2)cc1	-10.4	–
COc1ccc(CCNC(=O)c2cc3sccc3n2Cc2ccc(Cl)cc2)cc1OC	-23.9	–
CCC(C(=O)NCCc1cc(OC)ccc1OC)n1nc(C)c2c(C)n(-c3ccccc3)nc2c1=O (configuration not stated)	-49.5	–
CCOC(=O)c1cc2c(=O)n3ccccc3nc2n(Cc2ccco2)c1=NC(=O)c1cc(C)cc(C)c1	-38.5	–
CN(C)Cc1ccc(-c2nc3cccc4c3n2CCNC4=O)cc1	–	30.1 µM (active)
COc1cc(NC(=O)CSc2nc3nc(C)c(Cc4ccc(C)cc4)c(C)n3n2)cc(OC)c1	-23	–
O=C(Nc1nc2cccc(-c3ccc(CN4CCS(=O)(=O)CC4)cc3)n2n1)C1CC1	–	8.49 µM (active)
Cc1cccc(Cn2c(SCc3ccc(C(=O)N4CCC(C)CC4)cc3)nc3ccncc32)c1	-34.5	–
